# Measured values taken from the supplement of paper PMC8728848.
# Many of the other results were omitted from the sample, so the strongest signals are more common in it than they were.
# Assays:
# Test in all cases: glycan array binding signal (z-score within array); higher = stronger binding
# [1] = tested on: Neu5Ac(a2-3)Gal(b1-3)[Fuc(a1-4)]GlcNAc; details: glycan notation: IUPAC condensed, linker removed
# Method in brief: (§1)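 Glycan array binding is given as a within-array Z-score, which can be read as non-binding when negative. The arrays, 3228 of them, came from the Consortium for Functional Glycomics database and were retained only where the protein sequence was available. Z-scores were averaged across arrays of the same protein sequence at different concentrations or buffers and across linkers.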
# [2] = tested on: Neu5Ac(a2-3)Gal(b1-3)GlcNAc; details: glycan notation: IUPAC condensed, linker removed
# Method in brief: as §1
# [3] = tested on: Neu5Ac(a2-3)Gal(b1-4)GlcNAc(b1-3)Gal(b1-3)GlcNAc; details: glycan notation: IUPAC condensed, linker removed
# Method in brief: as §1
# [4] = tested on: Neu5Ac(a2-3)Gal(b1-3)GlcNAc(b1-3)GalNAc; details: glycan notation: IUPAC condensed, linker removed
# Method in brief: as §1
# [5] = tested on: Neu5Ac(a2-3)Gal(b1-4)GlcNAc(b1-2)Man(a1-3)[GlcNAc(b1-2)Man(b1-4)GlcNAc(b1-2)Man(a1-6)]Man(b1-4)GlcNAc(b1-4)GlcNAc; details: glycan notation: IUPAC condensed, linker removed
# Method in brief: as §1
# [6] = tested on: Neu5Ac(a2-3)Gal(b1-3)GlcNAc(b1-3)Gal(b1-4)GlcNAc; details: glycan notation: IUPAC condensed, linker removed
# Method in brief: as §1
# [7] = tested on: Neu5Ac(a2-3)Gal(b1-3)[Neu5Ac(a2-6)]GalNAc; details: glycan notation: IUPAC condensed, linker removed
# Method in brief: as §1
# [8] = tested on: Neu5Ac(a2-3)Gal(b1-4)GlcNAc(b1-2)Man(a1-3)[Neu5Ac(a2-6)Gal(b1-4)GlcNAc(b1-2)Man(a1-6)]Man(b1-4)GlcNAc(b1-4)GlcNAc; details: glycan notation: IUPAC condensed, linker removed
# Method in brief: as §1
# [9] = tested on: Neu5Ac(a2-3)Gal(b1-4)GlcNAc(b1-3)Gal(b1-4)GlcNAc(b1-3)Gal(b1-4)GlcNAc(b1-2)Man(a1-3)[Neu5Ac(a2-3)Gal(b1-4)GlcNAc(b1-3)Gal(b1-4)GlcNAc(b1-3)Gal(b1-4)GlcNAc(b1-2)Man(a1-6)]GalNAc; details: glycan notation: IUPAC condensed, linker removed
# Method in brief: as §1
# [10] = tested on: Neu5Ac(a2-3)Gal(b1-3)[Neu5Ac(a2-3)Gal(b1-4)]GlcNAc; details: glycan notation: IUPAC condensed, linker removed
# Method in brief: as §1
# [11] = tested on: Neu5Ac(a2-3)Gal(b1-3)GlcNAc(b1-2)Man; details: glycan notation: IUPAC condensed, linker removed
# Method in brief: as §1
# [12] = tested on: Neu5Ac(a2-3)Gal(b1-3)GlcNAc(b1-6)GalNAc; details: glycan notation: IUPAC condensed, linker removed; mutation: R125K
# Method in brief: as §1
# [13] = tested on: Neu5Ac(a2-3)Gal(b1-3)[GlcNAc(b1-6)]GalNAc; details: glycan notation: IUPAC condensed, linker removed; mutation: R125K
# Method in brief: as §1
# [14] = tested on: Neu5Ac(a2-3)Gal(b1-4)GlcNAc(b1-2)Man(a1-3)[GlcNAc(b1-4)][Neu5Ac(a2-3)Gal(b1-4)GlcNAc(b1-2)Man(a1-6)]Man(b1-4)GlcNAc(b1-4)GlcNAc; details: glycan notation: IUPAC condensed, linker removed
# Method in brief: as §1
# [15] = tested on: Neu5Ac(a2-3)Gal(b1-4)GlcNAc(b1-2)Man(a1-3)[Neu5Ac(a2-3)Gal(b1-4)GlcNAc(b1-2)Man(a1-6)]Man(b1-4)GlcNAc(b1-4)[Fuc(a1-6)]GlcNAc; details: glycan notation: IUPAC condensed, linker removed; mutation: R125K
# Method in brief: as §1
# [16] = tested on: Neu5Ac(a2-3)Gal(b1-4)GlcNAc(b1-2)[Neu5Ac(a2-3)Gal(b1-4)GlcNAc(b1-4)]Man(a1-3)[GlcNAc(b1-4)][Neu5Ac(a2-3)Gal(b1-4)GlcNAc(b1-4)Man(a1-6)]Man(b1-4)GlcNAc(b1-4)GlcNAc; details: glycan notation: IUPAC condensed, linker removed; mutation: R125K
# Method in brief: as §1
# [17] = tested on: Neu5Ac(a2-3)Gal(b1-4)GlcNAc(b1-2)[Neu5Ac(a2-3)Gal(b1-4)GlcNAc(b1-6)]Man(a1-6)[Neu5Ac(a2-3)Gal(b1-4)GlcNAc(b1-2)Man(a1-3)]Man(b1-4)GlcNAc(b1-4)GlcNAc; details: glycan notation: IUPAC condensed, linker removed
# Method in brief: as §1
# [18] = tested on: Neu5Ac(a2-3)Gal(b1-4)GlcNAc(b1-3)Gal(b1-4)GlcNAc(b1-2)Man(a1-3)[Neu5Ac(a2-3)Gal(b1-4)GlcNAc(b1-3)Gal(b1-4)GlcNAc(b1-2)Man(a1-6)]Man(b1-4)GlcNAc(b1-4)GlcNAc; details: glycan notation: IUPAC condensed, linker removed; mutation: R125K
# Method in brief: as §1
# [19] = tested on: Neu5Ac(a2-3)Gal(b1-3)GlcNAc6S; details: glycan notation: IUPAC condensed, linker removed
# Method in brief: as §1
# [20] = tested on: Neu5Ac(a2-3)Gal(b1-4)GlcNAc(b1-2)[Neu5Ac(a2-3)Gal(b1-4)GlcNAc(b1-4)]Man(a1-3)[GlcNAc(b1-4)][Neu5Ac(a2-3)Gal(b1-4)GlcNAc(b1-2)[Neu5Ac(a2-3)Gal(b1-4)GlcNAc(b1-6)]Man(a1-6)]Man(b1-4)GlcNAc(b1-4)GlcNAc; details: glycan notation: IUPAC condensed, linker removed
# Method in brief: as §1
# PILRa (Mus musculus), Q2YSF3, sequence (Q2YSF3 entry or part of it): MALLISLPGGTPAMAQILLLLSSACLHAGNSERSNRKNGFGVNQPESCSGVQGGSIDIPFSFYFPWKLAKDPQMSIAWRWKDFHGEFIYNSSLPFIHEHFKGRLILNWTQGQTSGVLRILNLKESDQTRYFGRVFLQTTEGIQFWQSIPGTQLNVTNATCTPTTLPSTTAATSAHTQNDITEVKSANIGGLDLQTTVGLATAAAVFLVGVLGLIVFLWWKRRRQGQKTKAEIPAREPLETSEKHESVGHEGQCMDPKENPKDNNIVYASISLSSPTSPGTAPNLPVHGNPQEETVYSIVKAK
# Avaren (Actinomycete K97), sequence (chain, as listed by the source): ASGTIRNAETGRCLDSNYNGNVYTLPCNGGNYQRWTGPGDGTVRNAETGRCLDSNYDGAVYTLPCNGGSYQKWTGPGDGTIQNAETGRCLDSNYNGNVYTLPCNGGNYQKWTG
# PILRb (Mus musculus), Q2YSF2, sequence (Q2YSF2 entry or part of it): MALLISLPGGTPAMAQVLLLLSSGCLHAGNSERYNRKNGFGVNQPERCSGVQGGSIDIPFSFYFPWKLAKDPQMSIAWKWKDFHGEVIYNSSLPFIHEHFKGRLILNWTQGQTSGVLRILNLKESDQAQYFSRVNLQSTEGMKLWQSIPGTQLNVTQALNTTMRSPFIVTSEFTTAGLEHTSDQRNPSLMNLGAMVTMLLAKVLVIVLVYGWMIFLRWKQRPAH
# Neurocan (Homo sapiens), O14594, sequence (O14594 other isoform, or with tags, fused parts or gaps): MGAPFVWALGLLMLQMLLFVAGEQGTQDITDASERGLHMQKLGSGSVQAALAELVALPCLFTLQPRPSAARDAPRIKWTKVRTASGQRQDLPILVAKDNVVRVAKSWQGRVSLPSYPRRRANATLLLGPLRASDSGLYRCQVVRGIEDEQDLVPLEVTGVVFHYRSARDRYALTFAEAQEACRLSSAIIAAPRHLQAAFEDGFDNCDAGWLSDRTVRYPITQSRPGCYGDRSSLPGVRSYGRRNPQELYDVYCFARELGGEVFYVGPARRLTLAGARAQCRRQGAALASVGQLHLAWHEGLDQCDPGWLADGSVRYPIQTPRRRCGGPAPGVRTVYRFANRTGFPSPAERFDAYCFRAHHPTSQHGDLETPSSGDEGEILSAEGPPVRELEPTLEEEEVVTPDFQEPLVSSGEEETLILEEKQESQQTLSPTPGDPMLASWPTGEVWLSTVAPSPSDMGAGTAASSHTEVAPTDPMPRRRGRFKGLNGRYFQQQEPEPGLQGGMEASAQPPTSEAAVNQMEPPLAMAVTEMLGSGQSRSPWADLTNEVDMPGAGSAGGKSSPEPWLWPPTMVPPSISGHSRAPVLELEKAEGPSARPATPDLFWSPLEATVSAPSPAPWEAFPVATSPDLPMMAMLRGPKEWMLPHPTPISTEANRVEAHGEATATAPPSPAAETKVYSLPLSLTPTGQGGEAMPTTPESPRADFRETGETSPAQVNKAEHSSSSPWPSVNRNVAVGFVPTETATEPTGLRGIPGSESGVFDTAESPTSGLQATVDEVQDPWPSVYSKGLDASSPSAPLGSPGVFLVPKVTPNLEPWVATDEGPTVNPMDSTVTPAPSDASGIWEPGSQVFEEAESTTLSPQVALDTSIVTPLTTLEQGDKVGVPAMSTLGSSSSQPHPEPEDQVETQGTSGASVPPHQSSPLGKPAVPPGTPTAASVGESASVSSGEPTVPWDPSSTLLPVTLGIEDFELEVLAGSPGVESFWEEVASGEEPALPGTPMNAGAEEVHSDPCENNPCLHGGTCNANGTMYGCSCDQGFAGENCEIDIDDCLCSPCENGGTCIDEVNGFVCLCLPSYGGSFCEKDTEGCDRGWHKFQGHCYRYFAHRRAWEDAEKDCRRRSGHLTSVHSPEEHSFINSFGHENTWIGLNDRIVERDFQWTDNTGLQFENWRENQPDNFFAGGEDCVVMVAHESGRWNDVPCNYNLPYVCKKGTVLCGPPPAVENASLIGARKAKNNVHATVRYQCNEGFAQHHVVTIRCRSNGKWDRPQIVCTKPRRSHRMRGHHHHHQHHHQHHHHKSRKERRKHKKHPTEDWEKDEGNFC
# C3b (Homo sapiens), P01024, sequence (P01024 23-667): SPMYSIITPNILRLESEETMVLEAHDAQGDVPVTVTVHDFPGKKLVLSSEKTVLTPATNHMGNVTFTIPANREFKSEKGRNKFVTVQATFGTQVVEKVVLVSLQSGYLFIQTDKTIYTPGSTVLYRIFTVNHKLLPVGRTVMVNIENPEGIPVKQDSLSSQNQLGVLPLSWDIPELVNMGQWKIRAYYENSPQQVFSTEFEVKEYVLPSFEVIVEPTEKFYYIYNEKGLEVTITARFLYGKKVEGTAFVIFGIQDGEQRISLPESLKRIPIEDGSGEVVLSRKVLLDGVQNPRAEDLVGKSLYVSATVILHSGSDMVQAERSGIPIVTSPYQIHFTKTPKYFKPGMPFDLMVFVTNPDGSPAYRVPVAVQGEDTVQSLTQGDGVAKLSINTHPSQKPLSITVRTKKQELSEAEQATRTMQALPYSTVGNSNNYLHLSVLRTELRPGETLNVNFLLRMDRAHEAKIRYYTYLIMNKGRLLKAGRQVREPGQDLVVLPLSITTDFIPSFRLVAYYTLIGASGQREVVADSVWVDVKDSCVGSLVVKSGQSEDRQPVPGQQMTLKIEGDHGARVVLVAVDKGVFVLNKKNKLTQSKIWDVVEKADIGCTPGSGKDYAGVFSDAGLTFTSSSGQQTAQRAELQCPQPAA
# 6RG (Lolium perenne), sequence (chain, as listed by the source): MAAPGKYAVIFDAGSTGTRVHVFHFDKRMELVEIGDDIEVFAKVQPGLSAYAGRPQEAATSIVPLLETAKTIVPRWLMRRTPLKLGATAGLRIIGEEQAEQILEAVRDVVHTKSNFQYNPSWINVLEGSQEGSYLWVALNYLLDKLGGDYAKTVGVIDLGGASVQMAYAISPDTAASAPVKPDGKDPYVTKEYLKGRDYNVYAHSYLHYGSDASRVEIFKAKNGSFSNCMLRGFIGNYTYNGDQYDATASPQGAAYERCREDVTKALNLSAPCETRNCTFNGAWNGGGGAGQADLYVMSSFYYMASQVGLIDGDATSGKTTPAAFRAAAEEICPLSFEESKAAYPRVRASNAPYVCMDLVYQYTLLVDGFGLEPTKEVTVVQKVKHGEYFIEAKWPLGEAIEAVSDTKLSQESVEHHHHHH
# Aggrecan (Rattus norvegicus), NP_071526, sequence (chain, as listed by the source): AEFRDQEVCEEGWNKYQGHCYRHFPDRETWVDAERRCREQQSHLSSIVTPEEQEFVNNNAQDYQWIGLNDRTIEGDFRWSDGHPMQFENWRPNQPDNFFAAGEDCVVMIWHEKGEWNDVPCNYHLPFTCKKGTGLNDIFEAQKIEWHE
# wLAT-1A (Homo sapiens), Q01650, sequence (Q01650 whole entry): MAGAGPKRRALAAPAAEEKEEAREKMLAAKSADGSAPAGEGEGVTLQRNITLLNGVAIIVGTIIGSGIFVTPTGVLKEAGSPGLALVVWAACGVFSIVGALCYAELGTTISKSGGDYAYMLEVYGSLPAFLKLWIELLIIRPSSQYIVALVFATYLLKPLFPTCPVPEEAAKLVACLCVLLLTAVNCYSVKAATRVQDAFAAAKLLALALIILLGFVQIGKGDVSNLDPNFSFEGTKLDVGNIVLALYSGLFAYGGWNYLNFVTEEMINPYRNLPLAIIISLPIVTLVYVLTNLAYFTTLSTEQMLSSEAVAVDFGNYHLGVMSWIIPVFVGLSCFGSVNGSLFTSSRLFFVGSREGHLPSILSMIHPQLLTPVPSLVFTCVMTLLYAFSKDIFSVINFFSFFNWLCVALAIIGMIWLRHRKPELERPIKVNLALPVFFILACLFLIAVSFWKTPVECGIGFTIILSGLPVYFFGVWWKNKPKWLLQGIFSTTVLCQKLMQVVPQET
# SRLC (Mus musculus), Q8VIF6, sequence (Q8VIF6 other isoform, or with tags, fused parts or gaps): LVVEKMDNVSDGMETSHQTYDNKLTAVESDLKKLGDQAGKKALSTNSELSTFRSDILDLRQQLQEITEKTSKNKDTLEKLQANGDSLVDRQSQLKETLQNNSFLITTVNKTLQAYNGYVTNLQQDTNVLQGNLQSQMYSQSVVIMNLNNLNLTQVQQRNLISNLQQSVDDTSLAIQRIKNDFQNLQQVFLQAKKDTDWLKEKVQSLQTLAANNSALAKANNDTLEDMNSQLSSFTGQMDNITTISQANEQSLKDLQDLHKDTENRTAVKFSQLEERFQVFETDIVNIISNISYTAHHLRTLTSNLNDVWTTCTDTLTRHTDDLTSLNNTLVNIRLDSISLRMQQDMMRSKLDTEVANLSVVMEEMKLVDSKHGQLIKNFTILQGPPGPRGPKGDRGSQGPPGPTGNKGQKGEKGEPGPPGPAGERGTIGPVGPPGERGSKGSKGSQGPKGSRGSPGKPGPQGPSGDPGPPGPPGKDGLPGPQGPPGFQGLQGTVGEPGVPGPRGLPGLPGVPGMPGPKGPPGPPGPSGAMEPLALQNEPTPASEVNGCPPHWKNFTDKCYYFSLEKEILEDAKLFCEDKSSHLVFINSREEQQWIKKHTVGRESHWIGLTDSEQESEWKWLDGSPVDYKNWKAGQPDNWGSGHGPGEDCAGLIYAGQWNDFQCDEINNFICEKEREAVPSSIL
substance,measurement,setting,value
"Aggrecan (Rattus norvegicus), NP_071526",glycan array binding signal (z-score),[1],-0.038
"Neurocan (Homo sapiens), O14594",glycan array binding signal (z-score),[2],2.76
same,glycan array binding signal (z-score),[3],0.948
"PILRb (Mus musculus), Q2YSF2",glycan array binding signal (z-score),[4],-0.463
same,glycan array binding signal (z-score),[5],-0.119
Avaren (Actinomycete K97),glycan array binding signal (z-score),[6],-0.128
same,glycan array binding signal (z-score),[7],-0.174
same,glycan array binding signal (z-score),[8],-0.137
same,glycan array binding signal (z-score),[9],0.039
6RG (Lolium perenne),glycan array binding signal (z-score),[8],-0.191
"wLAT-1A (Homo sapiens), Q01650",glycan array binding signal (z-score),[2],-0.345
"C3b (Homo sapiens), P01024",glycan array binding signal (z-score),[10],-0.041
"Siglec-8 (Homo sapiens), Q9NYZ4",glycan array binding signal (z-score),[11],1.28
same,glycan array binding signal (z-score),[12],0.063
same,glycan array binding signal (z-score),[2]; mutation: R125K,-0.024
same,glycan array binding signal (z-score),[13],-0.157
same,glycan array binding signal (z-score),[14],-0.203
same,glycan array binding signal (z-score),[15],0.029
same,glycan array binding signal (z-score),[16],0.406
same,glycan array binding signal (z-score),[17],0.635
same,glycan array binding signal (z-score),[18],-0.161
"PILRa (Mus musculus), Q2YSF3",glycan array binding signal (z-score),[19],-0.412
same,glycan array binding signal (z-score),[7],3.58
same,glycan array binding signal (z-score),[5],-0.185
"SRLC (Mus musculus), Q8VIF6",glycan array binding signal (z-score),[7],-0.214
MpAFP RI GFP (Marinomonas primoryensis),glycan array binding signal (z-score),[20],-0.808
